Whole data set: some 25,000 sequences, median “ln(normalized median fluorescence intensity)” near 7.1, cut for the highest 2% near 10. The sample as a whole holds a higher share of the highest values than the screen did.
tested on: PfSIP2 AP2 domain 1 (GST-tagged); assay: gcPBM binding intensity (ln(normalized median fluorescence intensity)); higher = stronger DNA binding
Outline: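 After 1 h on an Agilent 4 × 180k array of primer-extended double-stranded 36-bp intergenic genomic probes and negative controls, bound GST-tagged P. falciparum DNA-binding domains were detected with Alexa488 anti-GST antibody and scanned at 488 nm. The domains had been expressed in E. coli, and binding took place in 1× PBS with 1% milk, 0.2 mg/ml BSA, 0.5% salmon testes DNA and 0.03% Triton X-100. Binding intensity is the highest Masliner-normalised natural-log median intensity across replicate spots of either probe orientation.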

Sequence	gcPBM binding intensity (ln)
AGCATTAAAAATGGAATGGAATTAAGCTATATATTA [CACACA_negctrl_site1571]	6.63
CATTAATAACAAAGTTGTACAAGATAATATTATATG [XGTACX_site6832]	7.26
TTTTTTTTTTTTTTGGTGCAGTTCACATATTATATA [GTGCAC_site9996]	9.48
AGAATATATATAATAGTGCAATGTACAATGAACAAA [GTGCAC_site9577]	8.01
GTGTATTTTGTGCGCACACACATGCAAAAAGAAATA [CACACA_site6660]	9.54
AACACACACATATATATATATATATATATATATATA [GTGCAC_negctrl_site573]	9.64
ATATATTTTATATGTGTGCACTATATATATATATAT	10.2
AAAGAAATAAGGTGCACACATATACAGATATATATA [CACACA_site4399]	11.9
TATATATATATACATTGTACATTATTGATTATAACA [XGTACX_site1678]	9.52
ATATTTTTCAAACATCGTACATTATGAGTTAAAATT [XGTACX_site584]	7.02
GTGTTAATTTTAAATTGTACAAAATTTATATGATTT [XGTACX_site348]	7.19
CATATATATTTGTTCACACACACACTAGAAAAAAAA [CACACA_site5380]	7.29
TATTTTTTTACATATTGTACATAATATAAAACTTAC [XGTACX_site8273]	7.17
TGTGCACGTTCTGTGACACACATTTAAATGTGCTTA [CACACA_site176]	10.7
AAATAAAAATTAAAAAAATAGAAACGAATTGAATGC [TGCATGCA_negctrl_site365]	7.2
AAGAAAATATAAAATGCACACTATAAATTGTATATA [CACACA_site7928]	7.84
TACAGTTCAATGAAGGTGCAATTAATATATAAAATA	10.2
ATATATATTAATAGTTGTACTATTATAATATTACAA [XGTACX_site1213]	7
TATATATTTATTAAATGTACATAACAAAAATGGTAT [XGTACX_site3577]	7.41
TGTCGGCTTAGATTAGTGCACTGAAAAATGAAGTAT [GTGCAC_site9919]	10.5
CATTAACATTTTATTACACACAATAATTTATAAGTA [CACACA_site4083]	7.06
ATATAAAATACATGGGTGCAATATATTAAACAAATA [GTGCAC_site9421]	10.8
TAAATTATAACGTGCACACATATTTAAAATGAAATG [CACACA_site2820]	10.3

Sequence	gcPBM binding intensity (ln)
AAATAATATTGAAAAGTGCATATTTTTGTTGATATA	8.42
AGAATGAAATAATATACACACAAAGGAAAAATGTAA [CACACA_site3911]	6.76
TAATGATAAATACATACACACAAAAAATGATATATA [CACACA_site7258]	6.86
AATCATATTAGTATGGTGCAACATATATAAATATAT	10.8
TTTTATTTATCTAATTGTACTCATTCTTTTTTGATG [XGTACX_site2876]	6.88
AAAAATAATCATTAGGTGCAAAAAATATATATATAT [GTGCAC_site9631]	9.96
AAATATTTATAAATTGCACACAAATAATAACATTAT [CACACA_site8737]	7
ATATATATATTTATAGTGCATTTATATTAAAATATC [GTGCAC_site9818]	8.92
TACCAATGCATAACGGTGCAAAAAAATAAGGAATAA	10.7
AATGTACACCCACCCACACACAAACAAATATATATA [CACACA_site5521]	7.62
CATATATAAATATATACACACATATATATATATATA [CACACA_site1365]	9.43
AAGAAAATATATTCACATGAAGAATTAAAATAAAAC [TGCATGCA_negctrl_site119]	7.14
TATATGGAGAGATATGCACACTGTATGAATGCCCCC [CACACA_site8853]	9.32
CTGTATAAAACCAATGCATGTAAATATATTAATATA [TGCATGCA_site511]	7.06
CCATATAATATGAACAGTACACACAAAATAAATTCG [XGTACX_site7590]	7.08
ATATATATATATATATGTACGTACTCAGTTATGCCT [XGTACX_site453]	9.2
ATAAAAGAATAAATAAAACACATATATATATATATA [XGTACX_negctrl_site31]	9.43
AGGATATGCAGACACACACACATATAGATTTATATA [CACACA_site7100]	7.08
TTATATTTATATTTATGTACATATTTTGTGTGAAAA [XGTACX_site2367]	7.27
TATTTATTATTATGTACACACTATATTAAAACATAA [CACACA_site4549]	7.08
AAATATTTGTGTGGTTGTACTATAATGATAAAAATA [XGTACX_site7703]	7.27
TTTGTAGTTTGCACATGTACACATTTCAAAATAAAG [XGTACX_site7568]	7.49
ATAATATATAATATAGTGCATTATTTATTAATTAAT [GTGCAC_site9852]	10.1
